# The source made the active and inactive calls.
# Tests used:
# [1] = biological target: Albumin (Bos taurus) (UniProt P02769); experiment: bovine serum albumin binders on microarray, profiling panel, artefact control for SMM control protein annotation, biochemical, small-molecule microarray, Alexa647 label, 635/667 nm fluorescence (AID 1118); details: BSA-A647 binding, fluorescence 635 nm, higher = more signal;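 also: score merges 667 nm emission intensity and signal-to-noise per printed compound spot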
# Albumin (Bos taurus), sequence (P02769 whole entry, looked up): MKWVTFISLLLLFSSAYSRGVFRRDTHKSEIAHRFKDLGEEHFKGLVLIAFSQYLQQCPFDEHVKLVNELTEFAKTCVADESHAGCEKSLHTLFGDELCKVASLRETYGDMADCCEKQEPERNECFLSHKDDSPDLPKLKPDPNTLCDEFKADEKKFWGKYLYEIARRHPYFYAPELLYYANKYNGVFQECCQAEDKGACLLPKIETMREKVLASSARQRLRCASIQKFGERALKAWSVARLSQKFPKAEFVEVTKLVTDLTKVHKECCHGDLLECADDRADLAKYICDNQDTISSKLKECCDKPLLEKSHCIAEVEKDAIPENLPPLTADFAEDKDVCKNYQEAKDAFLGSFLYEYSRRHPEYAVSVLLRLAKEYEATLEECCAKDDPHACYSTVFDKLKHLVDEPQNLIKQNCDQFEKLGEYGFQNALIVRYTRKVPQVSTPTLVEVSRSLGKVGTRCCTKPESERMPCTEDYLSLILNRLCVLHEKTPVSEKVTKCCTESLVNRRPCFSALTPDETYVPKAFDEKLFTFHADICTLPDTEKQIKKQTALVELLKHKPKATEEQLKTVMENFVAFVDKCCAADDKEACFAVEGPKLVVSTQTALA
# [2] = small-molecule microarray binders of probe aXIP, primary screen, biochemical, NeuroSMM set, 635/667 nm fluorescence (AID 1119); details: higher = more signal, called active from +8 up or from −8 down;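 also: probe is the protein aXip251-270 applied at 1 µg/mL to compound-printed slides; binding of probe to printed compounds measured as 667 nm fluorescence plus signal to noise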
# [3] = small-molecule binders of probe aNOTCH3, primary screen, biochemical, small-molecule microarray, 635/667 nm fluorescence (AID 1120); details: higher = more signal;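 also: probe is a biotin-tagged antibody raised against NOTCH3 rather than NOTCH3 protein; score merges spot fluorescence near 667 nm with spot signal to noise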
# [4] = small-molecule binders of probe aNOTCH2, primary screen, biochemical, small-molecule microarray, 635/667 nm fluorescence (AID 1121); details: higher = more signal;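 also: score merges feature fluorescence read at 667 nm with its signal to noise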
# [5] = biological target: Carbonic anhydrase 2 (Homo sapiens) (UniProt P00918); experiment: CAII small-molecule binders, profiling panel, biochemical, small-molecule microarray, Alexa647-labelled CAII (AID 1122); details: CAII-A647 binding fluorescence, higher = more signal
# [6] = COS7 lysate on small-molecule microarray, probe aHis, 635 nm (AID 1123); details: COS7 cell lysate, fluorescence, higher = more signal;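 also: z-score combines 667nm fluorescence intensity with signal-to-noise per printed compound spot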
# [7] = compound binding in COS7 lysate, probe aLAP1, primary screen, cell lysate, small-molecule microarray (AID 1124); details: probe aLAP1, fluorescence, higher = more signal;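 also: lysate comes from COS7 cells expressing LAP1 and is applied at 0.3 µg/mL; score merges spot fluorescence near 667 nm with signal-to-noise over triplicate slides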
# [8] = system: Sam68 (KHDRBS1); experiment: Sam68 small-molecule binders, primary screen, biochemical, small-molecule microarray, 635 nm fluorescence (AID 1125); details: small-molecule microarray binding, higher = more signal;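 also: score merges 667 nm channel intensity with signal to noise over triplicate slides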
# [9] = system: Chordin-like protein 2 (CHRDL2); experiment: CHRDL2 small-molecule binders, primary screen, biochemical, small-molecule microarray, 635 nm fluorescence (AID 1126); details: small-molecule microarray binding, fluorescence 635 nm; higher = more signal;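 also: printed compound slides probed with Chrdl2 protein at 4 µg/mL for 1 h at 4 C; score merges 667 nm emission intensity with signal to noise over three replicate slides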
# [10] = biological target: Concanavalin-A (Canavalia ensiformis) (UniProt P02866); experiment: ConA small-molecule binders, primary screen, artefact control for SMM control protein annotation, biochemical, small-molecule microarray, Alexa647 label, 635 nm (AID 1127); details: ConA-A647 binding fluorescence, higher = more signal;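 also: z combines 667 nm emission intensity with signal-to-noise across three replicate slides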
# Concanavalin-A (Canavalia ensiformis), sequence (P02866 whole entry, looked up): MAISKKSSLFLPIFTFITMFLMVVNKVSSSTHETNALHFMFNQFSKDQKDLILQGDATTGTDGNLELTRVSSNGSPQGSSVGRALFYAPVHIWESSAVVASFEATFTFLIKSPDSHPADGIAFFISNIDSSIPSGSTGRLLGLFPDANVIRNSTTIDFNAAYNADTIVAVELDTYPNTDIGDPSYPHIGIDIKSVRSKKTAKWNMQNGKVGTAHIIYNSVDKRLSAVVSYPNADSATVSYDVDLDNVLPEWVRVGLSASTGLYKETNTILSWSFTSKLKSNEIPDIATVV
SMILES,composite z-score [1],composite Z-score [2],composite z-score [3],composite z-score [4],composite z-score [5],composite z-score [6],composite z-score [7],composite z-score [8],composite z-score [9],composite z-score [10]
COc1ccc(C#Cc2ccc3c(c2)[C@]2(C(=O)N3)[C@H](c3ccccc3OCCO)N3[C@H](c4ccccc4)[C@H](c4ccccc4)OC(=O)[C@H]3[C@@H]2C(=O)O)cc1,0.702,-0.274 (inactive),0.671,0.114,0.473,2.27,0.649,1.3,-0.0011,1.15
CCOC(=O)[C@H]1CC=C2CC1C(=O)N1CCC[C@@H]1[C@@H]2O[Si](C)(C)C(C)(C)C (stereo not given in full),-0.0458,0.131 (inactive),-0.213,-0.161,-0.386,0.168,-0.407,-0.0813,-0.287,-2.28
O=C(NCc1ccccc1)[C@@]1(Cc2ccccc2)N=C(c2ccc(OCCCO)cc2)O[C@H]1c1ccccc1,0.974,0.1 (inactive),0.261,0.349,0.617,2.41,1.4,1.31,-1.46,1.15
COc1cc2c(cc1OC)CN(C(=O)[C@H]1[C@@H]3C(=O)O[C@@H](c4ccccc4)[C@@H](c4ccccc4)N3[C@@H](c3ccc(O)cc3)[C@]13C(=O)Nc1ccc(C#CCNC(N)=O)cc13)CC2,-0.176,-0.136 (inactive),0.0397,-0.165,0.169,0.103,0.523,-0.0579,0.702,0.212
CCOC(=O)C[C@H]1[C@H](OC(=O)Cc2ccc3c(c2)OCO3)[C@@H](NC(=O)c2ccc(-c3ccccc3)cc2)c2cc(OCCCO)ccc2N1C(=O)c1ccc2ccccc2n1,0.238,-0.549 (inactive),-0.112,-0.182,0.0289,0.1,0.0968,0.202,0.415,0.643
C=CC[C@]12N=C(c3ccc(OCCCO)cc3)O[C@H]1c1ccccc1N(Cc1ccccc1)C2=O,-0.0059,1.2 (inactive),0.0225,-0.078,0.669,2.12,0.38,0.98,0.317,0.385
COc1cc(OC)c(C(O)C2C=CC3C(=O)NC(=O)C3N2Nc2ccc(Cl)cc2Cl)cc1Br (stereo not given),1,2.76 (inactive),0.282,0.321,0.615,2.99,0.474,1.22,-1.09,0.468

# From PubChem BioAssay
